Test results reported in PubChem BioAssay (EPA / NIEHS).
The source made the active and inactive calls. How the source made its calls: active means hit-call score of the fitted dose curve at least 0.9, where 1 is the maximum; inactive means score below 0.9.

Legend:
[1] = ATG_CRE_CIS: Attagene CIS-FACTORIAL HepG2 Assay for human cAMP Responsive Element (CRE) binding protein 3 (AID 2282926); details: HepG2 CRE cis-reporter, Attagene multiplexed mRNA; actives raise or lower the signal
Summary of the method: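 Human liver HepG2, transient MRTU transfection, 24 h compound exposure. Total RNA → oligo(dT) RT → PCR → 6-FAM primer extension → HpaI cut → CE. Activity called both directions vs DMSO.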

[2] = biological target: CCAAT/enhancer-binding protein beta (Homo sapiens) (UniProt P17676); test: ATG_C_EBP_CIS: Attagene CIS-FACTORIAL HepG2 Assay for human CCAAT/Enhancer Binding Protein (C/EBP) beta (AID 2282927); details: HepG2 Attagene cis-factorial transcription factor reporter; actives raise or lower the signal
Sequence of CCAAT/enhancer-binding protein beta (Homo sapiens) (P17676 whole entry, looked up): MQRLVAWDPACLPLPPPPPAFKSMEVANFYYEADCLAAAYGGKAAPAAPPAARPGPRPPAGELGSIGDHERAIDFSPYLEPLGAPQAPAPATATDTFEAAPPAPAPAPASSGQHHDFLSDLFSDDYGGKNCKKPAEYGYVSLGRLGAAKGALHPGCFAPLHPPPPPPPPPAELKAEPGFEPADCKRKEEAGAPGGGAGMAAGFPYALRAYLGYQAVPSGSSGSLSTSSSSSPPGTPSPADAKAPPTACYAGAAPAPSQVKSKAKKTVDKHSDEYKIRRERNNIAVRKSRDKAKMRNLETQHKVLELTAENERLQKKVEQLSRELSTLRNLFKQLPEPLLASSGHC
Summary of the method: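 HepG2 transiently transfected with multiplexed reporter units under cis-regulatory promoters reporting endogenous C/EBPb activity. After 24 h exposure, reporter mRNA assayed by RT-PCR, fluorescent labelling, HpaI digestion and capillary electrophoresis; bidirectional fitting versus DMSO.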

[3] = ATG_CMV_CIS: Attagene CIS-FACTORIAL HepG2 Assay for human CMV (Internal Marker) (AID 2282928); details: HepG2 CMV promoter reporter, transcription factor profiling; actives raise or lower the signal;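 further: endpoint acts as a background internal control marker rather than a target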
Summary of the method: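 CMV internal-marker background readout in transiently transfected HepG2 cells bearing cis-regulated reporter units. Reporter mRNA is measured 24 h after dosing by RT-PCR and capillary electrophoresis, with bidirectional fitting against DMSO.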

[4] = ATG_DR4_LXR_CIS: Attagene CIS-FACTORIAL HepG2 Assay for human Liver X Receptor (LXR), DR4 submotif (AID 2282929); details: HepG2 Attagene DR4 cis-reporter, mRNA transcription; actives raise or lower the signal
Summary of the method: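 The endpoint is DR4-element-driven reporter transcripts after 24 h chemical exposure of transfected HepG2 cells. These were measured via RT-PCR and capillary electrophoresis, and gain or loss of signal was fitted relative to DMSO controls.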

[5] = biological target: Aryl hydrocarbon receptor (Homo sapiens) (UniProt P35869); test: ATG_Ahr_CIS: Attagene CIS-FACTORIAL HepG2 Assay for human Aryl Hydrocarbon Receptor (Ahr) (AID 2282930); details: HepG2 AhR cis-factorial reporter transcription; actives raise or lower the signal
Sequence of Aryl hydrocarbon receptor (Homo sapiens) (P35869 whole entry, looked up): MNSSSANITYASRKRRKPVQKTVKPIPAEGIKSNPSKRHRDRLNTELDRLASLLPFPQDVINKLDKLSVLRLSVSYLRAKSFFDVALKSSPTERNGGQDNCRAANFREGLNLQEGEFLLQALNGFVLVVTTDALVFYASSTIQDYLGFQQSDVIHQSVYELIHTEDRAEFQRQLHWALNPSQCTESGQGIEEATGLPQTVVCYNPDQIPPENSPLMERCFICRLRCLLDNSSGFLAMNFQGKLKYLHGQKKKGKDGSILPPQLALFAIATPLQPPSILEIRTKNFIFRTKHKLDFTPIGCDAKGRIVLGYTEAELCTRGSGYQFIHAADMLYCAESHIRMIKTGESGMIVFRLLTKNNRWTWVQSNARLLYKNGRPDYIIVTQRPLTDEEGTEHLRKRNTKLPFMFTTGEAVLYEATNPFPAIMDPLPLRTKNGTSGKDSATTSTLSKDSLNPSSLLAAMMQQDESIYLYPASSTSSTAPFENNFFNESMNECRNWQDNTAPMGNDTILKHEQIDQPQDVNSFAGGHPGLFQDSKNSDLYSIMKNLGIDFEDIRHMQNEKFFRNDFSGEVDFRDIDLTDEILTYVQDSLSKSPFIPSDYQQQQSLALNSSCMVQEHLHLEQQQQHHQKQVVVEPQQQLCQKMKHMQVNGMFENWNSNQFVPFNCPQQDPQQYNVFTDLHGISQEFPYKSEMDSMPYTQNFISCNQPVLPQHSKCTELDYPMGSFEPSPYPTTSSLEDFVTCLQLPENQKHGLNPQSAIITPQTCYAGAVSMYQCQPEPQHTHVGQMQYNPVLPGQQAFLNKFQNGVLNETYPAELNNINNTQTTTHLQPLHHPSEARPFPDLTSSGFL
Summary of the method: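 HepG2 cells transiently transfected with cis-element-driven multiplexed reporter units; endogenous AhR activity read as reporter mRNA 24 h after dosing, via RT-PCR, 6-FAM labelling, HpaI digestion and capillary electrophoresis. Bidirectional fit relative to DMSO.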

[6] = ATG_AP_1_CIS: Attagene CIS-FACTORIAL HepG2 Assay for human Activator Protein 1 (AP-1) (AID 2282931); details: HepG2 Attagene cis-factorial AP-1 reporter mRNA; actives raise or lower the signal
Summary of the method: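 Readout is reporter transcript level from endogenous transcription factor activity, quantified by RT-PCR with fluorescent primer extension and capillary electrophoresis. Transiently transfected HepG2 cells, 24 h exposure. Curves fitted both directions versus DMSO.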

[7] = ATG_AP_2_CIS: Attagene CIS-FACTORIAL HepG2 Assay for human Activator Protein 2 (AP-2) (AID 2282932); details: HepG2 AP-2 cis-reporter, Attagene transcription factor profiling; actives raise or lower the signal
Summary of the method: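 Multiplexed mRNA reporter assay in HepG2: cis-regulated units report endogenous factor activity after 24 h treatment. Fluorescence from capillary electrophoresis of RT-PCR products gives the signal, with DMSO as baseline.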

[8] = ATG_BRE_CIS: Attagene CIS-FACTORIAL HepG2 Assay for human Bone Morphogenetic Protein (BMP) Response Element (BRE) (AID 2282933); details: HepG2 BMP response element reporter, Attagene transcription factor profiling; actives raise or lower the signal
Summary of the method: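 A HepG2 multiplex reporter system measured inducible reporter mRNA 24 h post-dosing. Detection: RT-PCR, 6-FAM primer extension, HpaI digestion, capillary electrophoresis. Activity fitted bidirectionally relative to DMSO.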

[9] = biological target: Transcription factor E2F1 (Homo sapiens) (UniProt Q01094); test: ATG_E2F_CIS: Attagene CIS-FACTORIAL HepG2 Assay for human E2F Transcription Factor 1 (AID 2282935); details: HepG2 Attagene cis-reporter, E2F reporter RNA transcripts; actives raise or lower the signal
Sequence of Transcription factor E2F1 (Homo sapiens) (Q01094 whole entry, looked up): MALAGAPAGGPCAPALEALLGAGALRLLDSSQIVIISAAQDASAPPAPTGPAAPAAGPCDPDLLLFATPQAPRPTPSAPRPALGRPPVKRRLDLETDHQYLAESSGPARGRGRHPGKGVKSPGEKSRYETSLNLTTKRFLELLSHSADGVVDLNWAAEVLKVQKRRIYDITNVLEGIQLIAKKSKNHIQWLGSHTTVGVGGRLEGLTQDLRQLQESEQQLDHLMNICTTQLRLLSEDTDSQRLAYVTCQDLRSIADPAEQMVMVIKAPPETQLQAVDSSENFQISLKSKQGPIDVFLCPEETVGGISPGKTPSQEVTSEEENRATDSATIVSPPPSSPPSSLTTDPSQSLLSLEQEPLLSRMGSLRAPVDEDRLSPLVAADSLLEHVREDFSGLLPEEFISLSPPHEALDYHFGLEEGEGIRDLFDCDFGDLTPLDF
Summary of the method: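 Measures reporter transcript levels via RT-PCR with capillary electrophoresis detection in HepG2 cells harboring cis-regulated reporter units; 24 h post-dose; bidirectional curve fitting with DMSO as baseline.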

[10] = ATG_E_Box_CIS: Attagene CIS-FACTORIAL HepG2 Assay for human Enhancer Box (E-box) (AID 2282936); details: HepG2 E-box cis-reporter transcription, actives raise or lower the signal
Summary of the method: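 First, HepG2 cells receive multiple cis-regulated reporter constructs by transient transfection. Next, chemicals are applied for 24 h. Finally, reporter mRNA is quantified via RT-PCR and capillary electrophoresis, with DMSO as baseline.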

[11] = ATG_M_61_CIS: Attagene CIS-FACTORIAL HepG2 Assay for M61 Transcription Factor (Internal Marker) (AID 2282937); details: HepG2 Attagene CIS-FACTORIAL M61 internal marker reporter; actives raise or lower the signal
Summary of the method: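 Readout is reporter mRNA by RT-PCR, fluorescent primer extension and capillary electrophoresis, with gain or loss fitted relative to DMSO. Transfected HepG2 cells carrying endogenous-TF-driven cis reporters were exposed to chemicals for 24 hours.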

[12] = ATG_M_19_CIS: Attagene CIS-FACTORIAL HepG2 Assay for M19 Transcription Factor (Internal Marker) (AID 2282939); details: HepG2 Attagene CIS-FACTORIAL M19 internal marker reporter; actives raise or lower the signal
Summary of the method: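 Chemical-treated HepG2 (24 h) with MRTU constructs; reporter transcripts detected by fluorescent RT-PCR fragment analysis on capillary electrophoresis. Internal background marker, DMSO as baseline.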

[13] = ATG_Ets_CIS: Attagene CIS-FACTORIAL HepG2 Assay for human Erythroblast Transformation Specific (ETS) (AID 2282941); details: HepG2 ETS cis-reporter transcription, actives raise or lower the signal
Summary of the method: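 HepG2 cells transfected with multiple cis-regulated reporter units measuring endogenous ETS-driven transcription, 24 h after dosing. Reporter mRNA quantified by RT-PCR with capillary electrophoresis; bidirectional fit relative to DMSO.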

[14] = biological target: Hepatocyte nuclear factor 3-beta (Homo sapiens) (UniProt Q9Y261); test: ATG_FoxA2_CIS: Attagene CIS-FACTORIAL HepG2 Assay for human Forkhead box A2 (FOXA2) (AID 2282942); details: HepG2 cis-reporter transcription factor activity, 24 h; actives raise or lower the signal
Sequence of Hepatocyte nuclear factor 3-beta (Homo sapiens) (Q9Y261 whole entry, looked up): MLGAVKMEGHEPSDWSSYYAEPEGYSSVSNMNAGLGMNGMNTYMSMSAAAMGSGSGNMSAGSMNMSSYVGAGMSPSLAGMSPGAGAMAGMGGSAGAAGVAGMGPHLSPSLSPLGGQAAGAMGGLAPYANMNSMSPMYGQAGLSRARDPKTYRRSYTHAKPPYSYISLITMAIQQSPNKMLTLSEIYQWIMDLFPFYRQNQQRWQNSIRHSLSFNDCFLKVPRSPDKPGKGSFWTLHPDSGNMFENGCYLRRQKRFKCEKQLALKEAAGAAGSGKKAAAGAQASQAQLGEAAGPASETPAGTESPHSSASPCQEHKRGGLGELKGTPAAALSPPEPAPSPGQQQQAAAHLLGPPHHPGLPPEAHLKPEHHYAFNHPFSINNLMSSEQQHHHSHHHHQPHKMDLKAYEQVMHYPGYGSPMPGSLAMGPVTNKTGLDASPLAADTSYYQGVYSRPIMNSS
Summary of the method: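 Endogenous transcription factor activity is captured via cis-element-driven reporter transcripts in transfected HepG2. Total RNA taken at 24 h post-dosing; labelled RT-PCR products resolved by capillary electrophoresis. Gain or loss fitted versus DMSO.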

[15] = ATG_FoxO_CIS: Attagene CIS-FACTORIAL HepG2 Assay for human Forkhead box O (FoxO) (AID 2282943); details: HepG2 Attagene cis-reporter, FoxO element, mRNA; actives raise or lower the signal
Summary of the method: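 HepG2 cells transiently transfected with cis-element-driven reporter units report endogenous FoxO activity. After 24 h chemical exposure, reporter mRNA quantified by RT-PCR, fluorescent labeling, HpaI digestion and capillary electrophoresis; bidirectional fit versus DMSO.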

[16] = ATG_GATA_CIS: Attagene CIS-FACTORIAL HepG2 Assay for human GATA Binding Protein (AID 2282944); details: HepG2 GATA cis-element reporter, Attagene multiplex mRNA; actives raise or lower the signal
Summary of the method: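 Transfected cis-reporter HepG2 cells were treated with chemicals for 24 hours. Total RNA was then converted to cDNA, amplified with reporter-specific primers and analysed by fluorescent capillary electrophoresis, using DMSO-treated wells as baseline.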

[17] = ATG_GLI_CIS: Attagene CIS-FACTORIAL HepG2 Assay for human Zinc Finger Protein GLI1 (AID 2282945); details: HepG2, Attagene cis-factorial reporter mRNA, GLI element; actives raise or lower the signal
Summary of the method: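 Transiently transfected HepG2 cells report endogenous transcription factor activity via cis-element-driven reporter units. After 24 h compound exposure, reporter mRNA was measured by RT-PCR with capillary electrophoresis; bidirectional fitting against DMSO baseline.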

[18] = ATG_EGR_CIS: Attagene CIS-FACTORIAL HepG2 Assay for human Early Growth Response 1 (EGR1) (AID 2282938); details: HepG2 Attagene CIS-FACTORIAL EGR reporter mRNA; actives raise or lower the signal
Summary of the method: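 After 24 h compound exposure, RNA from reporter-transfected HepG2 cells was reverse-transcribed, PCR-amplified, fluorescently labelled and resolved by capillary electrophoresis. EGR1 reporter transcript changes, up or down, were fitted against DMSO, reflecting endogenous transcription-factor activity.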

[19] = ATG_ERE_CIS: Attagene CIS-FACTORIAL HepG2 Assay for Estrogen Response Element (ERE) (AID 2282940); details: HepG2 ERE cis-reporter, Attagene RNA transcript; actives raise or lower the signal
Summary of the method: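 Human liver cells (HepG2) bearing transiently transfected, promoter-regulated reporter units were exposed 24 h. Reporter mRNA induction was detected by capillary electrophoresis of labelled RT-PCR products and fitted bidirectionally to DMSO.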

CC(C)CCCCCCCOC(=O)c1ccc(C(=O)OCCCCCCCC(C)C)c(C(=O)OCCCCCCCC(C)C)c1
outcome [1]: inactive | outcome [2]: inactive | outcome [3]: inactive | outcome [4]: inactive | outcome [5]: inactive | outcome [6]: inactive | outcome [7]: inactive | outcome [8]: inactive | outcome [9]: inactive | outcome [10]: inactive | outcome [11]: inactive | outcome [12]: inactive | outcome [13]: inactive | outcome [14]: inactive | outcome [15]: inactive | outcome [16]: inactive | outcome [17]: inactive

O=C1OC2(c3cc(Br)c(O)c(Br)c3Oc3c2cc(Br)c(O)c3Br)c2c(Cl)c(Cl)c(Cl)c(Cl)c21
outcome [1]: inactive | outcome [2]: inactive | outcome [3]: inactive | outcome [4]: inactive | AC50 [5]: 15.1 µM (active) | outcome [6]: inactive | outcome [7]: inactive | outcome [8]: inactive | outcome [10]: inactive | outcome [11]: inactive | AC50 [18]: 35 µM (active) | outcome [12]: inactive | AC50 [19]: 18.2 µM (active) | outcome [13]: inactive | outcome [14]: inactive | outcome [15]: inactive | outcome [16]: inactive | outcome [17]: inactive

O=Nc1ccc(Nc2ccccc2)cc1
outcome [1]: inactive | AC50 [2]: 8.78 µM (active) | AC50 [3]: 8.52 µM (active) | AC50 [4]: 25.3 µM (active) | AC50 [5]: 33.4 µM (active) | outcome [6]: inactive | outcome [7]: inactive | outcome [8]: inactive | AC50 [10]: 9.04 µM (active) | outcome [11]: inactive | AC50 [18]: 37.7 µM (active) | outcome [12]: inactive | outcome [19]: inactive | outcome [13]: inactive | outcome [16]: inactive | AC50 [17]: 55 µM (active)

COc1ccc(Nc2ccccc2)c(C)c1
outcome [1]: inactive | outcome [2]: inactive | AC50 [3]: 100 µM (active) | AC50 [4]: 46 µM (active) | outcome [5]: inactive | AC50 [6]: 139 µM (active) | outcome [7]: inactive | AC50 [8]: 149 µM (active) | outcome [9]: inactive | outcome [10]: inactive | outcome [11]: inactive | outcome [12]: inactive | AC50 [19]: 19.6 µM (active) | outcome [13]: inactive | outcome [14]: inactive | outcome [15]: inactive | outcome [16]: inactive | outcome [17]: inactive

CC(C)(CO)[N+](=O)[O-]
outcome [1]: inactive | outcome [2]: inactive | outcome [3]: inactive | outcome [4]: inactive | outcome [5]: inactive | outcome [6]: inactive | outcome [7]: inactive | outcome [8]: inactive | outcome [9]: inactive | outcome [10]: inactive | outcome [11]: inactive | outcome [18]: inactive | outcome [13]: inactive | outcome [14]: inactive | outcome [16]: inactive | outcome [17]: inactive

CCOc1ccccc1OCC
outcome [1]: inactive | outcome [2]: inactive | outcome [3]: inactive | outcome [4]: inactive | outcome [5]: inactive | outcome [6]: inactive | outcome [7]: inactive | outcome [8]: inactive | outcome [10]: inactive | outcome [11]: inactive | outcome [18]: inactive | outcome [13]: inactive | outcome [14]: inactive | outcome [16]: inactive | outcome [17]: inactive

COc1ccnc(CS(=O)c2nc3cc(OC(F)F)ccc3[nH]2)c1OC (stereo unspecified)
outcome [1]: inactive | outcome [2]: inactive | outcome [3]: inactive | outcome [4]: inactive | outcome [5]: inactive | outcome [6]: inactive | outcome [7]: inactive | outcome [8]: inactive | outcome [9]: inactive | outcome [10]: inactive | outcome [11]: inactive | outcome [12]: inactive | outcome [19]: inactive | outcome [13]: inactive | outcome [14]: inactive | outcome [15]: inactive | outcome [16]: inactive | outcome [17]: inactive

O=C(O)c1cn(C2CC2)c2cc(N3CCNCC3)c(F)cc2c1=O
outcome [1]: inactive | outcome [2]: inactive | outcome [3]: inactive | outcome [4]: inactive | outcome [5]: inactive | outcome [6]: inactive | outcome [7]: inactive | outcome [8]: inactive | outcome [9]: inactive | outcome [10]: inactive | outcome [11]: inactive | outcome [12]: inactive | outcome [19]: inactive | outcome [13]: inactive | outcome [14]: inactive | outcome [15]: inactive | outcome [16]: inactive | outcome [17]: inactive
